NTR1 agonist – activates human neurotensin receptor 1; P30989; activation, % at 20 µM; NTR1-U2OS beta-arrestin-GFP spot imaging, agonist mode; 330,000 tested, 0.17% active;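 active means activation at or above 40% of the spot to cytoplasm intensity ratio, with at least 20 cells analyzed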;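 further: 0% = DMSO without peptide and 100% = 100 nM NTR1 peptide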
A1 inh – inhibitors of the anti-apoptotic protein A1, read as caspase activation | MEF A1-2A-BIM cells, Caspase-Glo 3/7 luminescence, 3 h; percent of clofoctol response, vehicle zero | caspase activation, % (concentration not given with the values) | 330,000 tested, 0.066% active | AID 2462;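 active means over half of replicate activation scores above 10%, or exactly half above 10 with the replicate mean above 10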
GRK2 aptamer HTS – inhibitors of human GRK2 displacing RNA aptamer; P25098; bead flow cytometry, FAM-aptamer displacement from GRK2; inhibition of aptamer binding, % at 10 µM; 330,000 tested, 0.59% active;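 active means inhibition of aptamer binding above 40%, roughly 3 SD of noise, on plates passing a quality check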;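 further: median bead fluorescence of bound FAM aptamer so fluorescent compounds give negative values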
B2AR ag – human beta-2 adrenergic receptor agonism by FAP; P07550; Am2.2-beta2AR cells, FAP receptor internalization, flow cytometry; response, % (no concentration beside the values); 340,000 tested, 0.43% active; AID 504454;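 active means response above a set limit, near 3 SD of response in nonfluorescent compounds, cut at about 42% in these data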
VLA-4 inh – inhibition in a human VLA-4 binding assay; VLA-4 expressing cells, ligand binding flow cytometry; inhibition, % (about 7 µM as worked out from the volumes in the protocol); 330,000 tested, 0.2% active; in the data active means inhibition above about 50%
Target sequence (P13612 whole entry, looked up): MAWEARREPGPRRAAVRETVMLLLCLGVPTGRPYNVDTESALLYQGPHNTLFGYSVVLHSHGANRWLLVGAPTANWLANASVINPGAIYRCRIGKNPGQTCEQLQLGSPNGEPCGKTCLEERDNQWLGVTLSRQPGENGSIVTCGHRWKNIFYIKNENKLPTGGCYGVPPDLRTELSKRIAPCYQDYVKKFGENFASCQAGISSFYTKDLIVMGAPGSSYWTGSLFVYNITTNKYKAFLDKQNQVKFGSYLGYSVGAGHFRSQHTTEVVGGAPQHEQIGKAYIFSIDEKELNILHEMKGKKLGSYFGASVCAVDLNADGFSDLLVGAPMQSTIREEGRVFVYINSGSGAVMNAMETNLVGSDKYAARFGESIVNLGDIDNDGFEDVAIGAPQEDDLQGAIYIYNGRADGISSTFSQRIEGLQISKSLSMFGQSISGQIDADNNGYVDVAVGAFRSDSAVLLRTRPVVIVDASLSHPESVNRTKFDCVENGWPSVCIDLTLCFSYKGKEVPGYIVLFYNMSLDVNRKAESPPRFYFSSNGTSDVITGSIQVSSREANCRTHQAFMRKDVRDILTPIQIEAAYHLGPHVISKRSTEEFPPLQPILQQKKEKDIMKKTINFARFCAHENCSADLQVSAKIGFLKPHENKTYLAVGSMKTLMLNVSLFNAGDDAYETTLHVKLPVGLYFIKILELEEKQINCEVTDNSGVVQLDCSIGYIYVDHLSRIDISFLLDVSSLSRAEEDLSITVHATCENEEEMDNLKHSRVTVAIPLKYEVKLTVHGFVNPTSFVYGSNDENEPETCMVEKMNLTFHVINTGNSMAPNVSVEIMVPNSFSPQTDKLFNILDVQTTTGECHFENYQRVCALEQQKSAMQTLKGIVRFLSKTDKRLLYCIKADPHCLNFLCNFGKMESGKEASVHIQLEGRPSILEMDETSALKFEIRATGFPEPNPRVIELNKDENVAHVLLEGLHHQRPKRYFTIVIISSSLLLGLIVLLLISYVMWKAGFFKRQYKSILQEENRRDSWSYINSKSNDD
B2AR ag CP1 – human beta-2 adrenergic receptor agonism, cherry pick. 1,100 tested, 25% active. percent response (surface receptor), % at 10 µM. shares compounds with B2AR ag. Am2.2-beta2AR cells, FAP surface receptor, flow cytometry; stronger effect = lower value. AID 540358;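 active means surface receptor percent response at or below 58%, roughly 3 SD from nonfluorescent compounds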
FAP fluor counter – fluorescence artifact in beta-2AR agonist FAP counterscreen; shares compounds with B2AR ag; Am2.2 cells, FAP fluorogen flow cytometry; stronger effect = lower value; calls only at 10 µM; 1,100 tested, under 10 active; AID 588765;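 active means percent response below a set limit in fluorescence channel 1 and below 50% in channel 8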
* marks the source's active call; other numbers are inactive results. Only some compounds are listed: those with a hit (about 1.3% of all), similar ones and a draw of the others.

How did O=C(NCCc1ccccn1)C(F)(F)C(F)(F)C(F)(F)C(F)(F)C(F)(F)C(F)F do in these assays?
NTR1 agonist: 3; A1 inh: 1; GRK2 aptamer HTS: 0; B2AR ag: -5; VLA-4 inh: 15

How did COc1ccc(N(C(=O)c2snc(C(N)=O)c2N)C(C(=O)NC2CCCC2)c2ccco2)c(OC)c1 (stereo unspecified) do in these assays?
NTR1 agonist: 0; B2AR ag: 70*; B2AR ag CP1: 116; FAP fluor counter: inactive

How did NC(=S)N/N=C/c1ccccc1 do in these assays?
NTR1 agonist: 4; A1 inh: 1; GRK2 aptamer HTS: 5; B2AR ag: 7; VLA-4 inh: 1

Results for COc1ccccc1C(CCNCc1ccccc1)c1ccc(OC(C)C)cc1 (stereo unspecified) ?
NTR1 agonist: 8; A1 inh: 2; GRK2 aptamer HTS: 3; B2AR ag: 25; VLA-4 inh: 9; B2AR ag CP1: 111; FAP fluor counter: inactive

What do the screens show for `CN(Cc1ccccc1F)c1nc(-c2cccnc2)nc2ccccc12`?
NTR1 agonist: 9; A1 inh: 0; GRK2 aptamer HTS: 0; B2AR ag: 80*; VLA-4 inh: 2; B2AR ag CP1: 53*; FAP fluor counter: inactive

How did COc1cc(C(C)=O)ccc1OCC(O)CNCC(O)c1ccccc1 (stereo unspecified) do in these assays?
NTR1 agonist: -1; A1 inh: 1; GRK2 aptamer HTS: 0; B2AR ag: -9; VLA-4 inh: 0; B2AR ag CP1: 109; FAP fluor counter: inactive

How did COc1ccc(CN(C(=O)c2cc3ccccc3oc2=O)C2CCS(=O)(=O)C2)cc1OC (stereo unspecified) do in these assays?
NTR1 agonist: 2; A1 inh: 0; GRK2 aptamer HTS: 24; B2AR ag: -11; VLA-4 inh: -1

Results for Cc1cc(S(=O)(=O)N2CCOCC2)ccc1OCC(=O)Nc1cccc(F)c1 ?
NTR1 agonist: -2; A1 inh: 1; GRK2 aptamer HTS: 0; B2AR ag: 7; VLA-4 inh: 6; B2AR ag CP1: 126; FAP fluor counter: inactive

How did Cc1cccc(NC(=O)c2nc[nH]c2C(=O)N[C@@H](C)C(=O)OC(C)(C)C)c1 do in these assays?
NTR1 agonist: 12; A1 inh: 1; GRK2 aptamer HTS: 0; B2AR ag: 4; VLA-4 inh: -22

What do the screens show for `Nc1cc([N+](=O)[O-])cc2oc(-c3ccccc3)cc12`?
NTR1 agonist: -1; A1 inh: -1; GRK2 aptamer HTS: 0; B2AR ag: -9; VLA-4 inh: -55

How did CCOC(=O)c1ccc(NC(=O)Cn2nnc(-c3ccccc3)n2)cc1 do in these assays?
NTR1 agonist: 0; A1 inh: 0; GRK2 aptamer HTS: 0; B2AR ag: 64*; VLA-4 inh: 4; B2AR ag CP1: 1.2*; FAP fluor counter: inactive

How did CN1CCc2c(sc3nc(SCC(=O)N4CCCCC4)n(-c4ccccc4)c(=O)c23)C1 do in these assays?
NTR1 agonist: 2; A1 inh: 3; GRK2 aptamer HTS: 0; B2AR ag: 61*; VLA-4 inh: 11; FAP fluor counter: inactive

What do the screens show for `Cc1cc(S(=O)(=O)N2CCOCC2)ccc1OCC(=O)Nc1ccccc1F`?
NTR1 agonist: -3; A1 inh: 0; GRK2 aptamer HTS: 1; B2AR ag: 12; VLA-4 inh: 2; B2AR ag CP1: 95; FAP fluor counter: inactive

What do the screens show for `O=S(=O)(Cc1ccccc1)C(CCCc1ccccc1)S(=O)(=O)Cc1ccccc1`?
B2AR ag: inactive

What do the screens show for `CN1CCN(S(=O)(=O)c2cccc(C#N)c2)C(c2ccccc2)C1` (stereo unspecified)?
NTR1 agonist: 0; B2AR ag: -7

Results for O=C(Nc1cccc(-c2nc3ccccc3s2)c1)c1cccs1 ?
NTR1 agonist: 4; A1 inh: 0; GRK2 aptamer HTS: 4; B2AR ag: 52*; VLA-4 inh: -1; B2AR ag CP1: 46*; FAP fluor counter: inactive

Results for COc1cccc(CNC(=O)C(C)n2ccc3cc(S(=O)(=O)N4CCCCCC4)ccc32)c1 (stereo unspecified) ?
NTR1 agonist: -1; A1 inh: 1; GRK2 aptamer HTS: 1; B2AR ag: 47*; VLA-4 inh: -7; B2AR ag CP1: 112; FAP fluor counter: inactive

What do the screens show for `Cc1ccccc1OCc1nc(-c2ccc(NC(=O)c3ccc4c(c3)OCO4)cc2)no1`?
NTR1 agonist: 5; A1 inh: -10; GRK2 aptamer HTS: 4; B2AR ag: -5; VLA-4 inh: 13; B2AR ag CP1: 106; FAP fluor counter: inactive

How did Cc1ccccc1Cn1c(=N)n(CC(=O)c2ccc([N+](=O)[O-])cc2)c2ccccc21 do in these assays?
A1 inh: 1; GRK2 aptamer HTS: 0; B2AR ag: 55*; VLA-4 inh: 7; B2AR ag CP1: 22*; FAP fluor counter: inactive

Results for CN(c1cccc2cccnc12)S(=O)(=O)c1ccccc1 ?
NTR1 agonist: 0; A1 inh: 2; GRK2 aptamer HTS: 1; B2AR ag: -2; VLA-4 inh: 6; B2AR ag CP1: 102; FAP fluor counter: inactive

How did O=C(Nc1ccc(S(=O)(=O)N2CCCCC2c2cccnc2)cc1)c1c(F)cccc1F (stereo unspecified) do in these assays?
NTR1 agonist: -1; A1 inh: 0; GRK2 aptamer HTS: 1; B2AR ag: 87*; VLA-4 inh: 47; B2AR ag CP1: 49*; FAP fluor counter: inactive

Results for O=C(c1coc(=O)c(Br)c1)N1CCOCC1 ?
B2AR ag: -2

Results for COC(=O)c1ccc(C(=O)OC)c(NC(=O)CSc2cccc[n+]2[O-])c1 ?
NTR1 agonist: 0; A1 inh: 0; GRK2 aptamer HTS: 4; B2AR ag: 4; VLA-4 inh: -2; B2AR ag CP1: 102; FAP fluor counter: inactive

Results for CCOC(=O)C1(C)C=C(Nc2ccc(O)cc2)C(=O)N1c1ccc(O)cc1 (stereo unspecified) ?
NTR1 agonist: 0; A1 inh: 1; GRK2 aptamer HTS: 6; B2AR ag: 52*; VLA-4 inh: 8; B2AR ag CP1: 28*; FAP fluor counter: inactive

Screening data (PubChem)
